TDP1 block = blocks human tyrosyl-DNA phosphodiesterase 1. Q9NUW8. Potency, µM (titrated, usually from 130 µM), most hits filed as inhibitors. actives 0.28% (n = 350,000). recombinant TDP1, AlphaScreen DNA substrate cleavage. AID 485290; note: nearly all actives have a fitted effect of over 40% in size
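Signal: AlphaScreen proximity between streptavidin donor and anti-FITC acceptor beads on intact substrate. Reaction: Tdp1 1 nM, substrate 15 nM final, 5 min RT after 15 min compound preincubation.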
PLK1 PBD block = PLK1 (human) polo-box domain binding inhibition; P53350; Plk1 PBD binding of FITC phosphopeptide, fluorescence polarization; Potency, µM, hits mostly inhibitors; actives 2.8% (n = 360,000); note: series mostly up to about 57 µM; nearly all actives have a fitted effect of over 65% in size
KAT2A inh = inhibitors of human GCN5L2 histone acetyltransferase; Q92830; GCN5L2 HAT assay, ThioGlo1 CoA-SH fluorescence; Potency, µM (titrated, usually from 58.9 µM), usual class: inhibitors; actives 0.21% (n = 390,000)
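Free CoA generated was detected with ThioGlo1 (50uM) fluorescence at Ex340nm/Em540nm, read immediately and after 20 min at room temperature. Enzyme, 20 nM in HEPES pH 7.5 buffer, saw compounds 15 min before adding 75uM H3(1-25) peptide and 70uM acetyl-CoA.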
TDP1 cell noCPT = qHTS for Inhibitors of human tyrosyl-DNA phosphodiesterase 1 (TDP1): qHTS in cells in absence of CPT. actives 15% (n = 420,000). Potency, µM (titrated, usually from 46.2 µM), hits mostly inhibitors. AID 686978, 2013. DT40 Tdp1-/- hTDP1 cells, no CPT, ATP luminescence, 48 h; note: nearly all actives have a fitted effect of over 55% in size
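Readout: luminescence from CellTiter-Glo after 30 min in the dark at RT. Cells: DT40 Tdp1-/- with stable hTDP1, 400/well. Exposure: compounds alone, ≥48 hr, 37 °C.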
TDP1 cell CPT = DT40-hTDP1 cell growth loss with CPT | chicken DT40 Tdp1-/-;hTDP1 cells + 20 nM CPT, ATP luminescence, 48 h | Potency, µM (doses to about 46.2 µM), usual class: inhibitors | actives 12% (n = 420,000); note: nearly all actives have a fitted effect of over 55% in size
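Chicken DT40 Tdp1-/- cells stably complemented with human TDP1 were seeded at 400 cells/well in medium containing 20 nM camptothecin, exposed to pin-transferred compounds, and grown at 37 °C for at least 48 hr. Viability was read as ATP luminescence.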
VDR inh = vitamin D3 receptor (human) inhibition; VDR-SRC2-3 peptide fluorescence polarization, 2 h; Potency, µM, actives largely listed as inhibitors; actives 0.93% (n = 400,000); AID 504847
Target sequence (P11473 whole entry, looked up): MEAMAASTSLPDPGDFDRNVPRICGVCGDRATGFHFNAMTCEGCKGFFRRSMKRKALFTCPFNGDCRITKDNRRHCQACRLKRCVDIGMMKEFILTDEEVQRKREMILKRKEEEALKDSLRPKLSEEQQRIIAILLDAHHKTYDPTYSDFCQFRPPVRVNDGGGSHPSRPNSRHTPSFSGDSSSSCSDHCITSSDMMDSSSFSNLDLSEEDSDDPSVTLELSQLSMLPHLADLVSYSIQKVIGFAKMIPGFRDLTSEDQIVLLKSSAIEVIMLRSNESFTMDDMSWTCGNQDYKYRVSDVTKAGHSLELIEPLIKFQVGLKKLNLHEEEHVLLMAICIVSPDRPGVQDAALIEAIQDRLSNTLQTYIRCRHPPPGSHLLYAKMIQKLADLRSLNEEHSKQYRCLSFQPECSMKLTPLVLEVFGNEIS
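Fluorescence polarization assay measuring small-molecule disruption of VDR binding to the coregulator peptide SRC2-3. Compounds were pin-transferred (23 nl) into the reagent mix and incubated 2 h at room temperature before reading.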
Large screens that a line does not name were inactive. Sampled rows, rich in hits. Any-hit rate of the full collection: about 18%. Calls come from the whole dose curve; as a rule, active = well fitted curve in the direction sought with a large enough effect; inconclusive = small, poorly fitted or top-dose-only effect, or another doubt; inactive = no such curve, though single readings can be large; an effect the other way counts as inactive or inconclusive.

COc1ccc(C(CC(=O)Nc2cccc(C)c2C)N2Cc3ccccc3C2=O)cc1 (stereo not given)	TDP1 cell noCPT 16µM, TDP1 cell CPT 13µM (no result: PLK1 PBD block)
O=C(CSc1nnc(-c2ccccc2)c(-c2ccccc2)n1)N1CCc2ccccc21	TDP1 cell noCPT inconclusive, TDP1 cell CPT 16µM
CC(CN(C)C)CN1c2ccccc2S(=O)(=O)c2ccccc21 (stereo not given)	none (no result: TDP1 block, PLK1 PBD block, KAT2A inh, VDR inh)
O=c1[nH][nH]c2c1[C@H](c1ccc(F)cc1)O[C@H](C1CCCCC1)C2	none (no result: TDP1 block, KAT2A inh, VDR inh)
C/C=C(\C)C(=O)NCCN1C2=NC[C@@H](C)N2C[C@@H]1Cc1ccc(OC)cc1	none
CCOC(=O)c1c(NC(=O)CSc2cn(CCNC(=O)c3ccc(OC)c(OC)c3)c3ccccc23)sc2c1CCCC2	TDP1 cell noCPT 2.9µM, TDP1 cell CPT 7.3µM (no result: PLK1 PBD block)
CC(=O)N1c2c(cc(Br)cc2S(=O)(=O)N2CCN(c3cccc(Cl)c3)CC2)CC1C (stereo not given)	TDP1 cell noCPT 9.2µM, TDP1 cell CPT 10µM (no result: PLK1 PBD block)
COc1cc(OC)cc(C(=O)Nc2cccc(-c3ccc4nncn4n3)c2)c1	none (no result: PLK1 PBD block, TDP1 cell noCPT, TDP1 cell CPT, VDR inh)
COc1ccc(N2CCN(C(=O)c3cc4c(=O)n(Cc5ccccc5)ccc4nc3C)CC2)cc1	TDP1 cell noCPT inconclusive, TDP1 cell CPT inconclusive
O=C1CCCC2=C1C(c1cn(-c3ccccc3)nc1-c1cccs1)c1c([nH]c(=O)[nH]c1=O)N2 (stereo not given)	PLK1 PBD block 24µM
CCc1ccc(S(=O)(=O)Nc2cccc(-c3ccc4nncn4n3)c2)s1	TDP1 cell noCPT 14.6µM, TDP1 cell CPT inconclusive
COCCNC(=O)CCCn1c(SCC(=O)Nc2ccc(F)cc2)nc2c(sc3ccccc32)c1=O	TDP1 cell noCPT inconclusive, TDP1 cell CPT inconclusive (no result: PLK1 PBD block)
COc1ccc(-c2c(-c3cc(OC)cc(OC)c3)n(C)c3ccc(-c4ccc(OC)cc4F)cc23)cc1	TDP1 cell noCPT inconclusive, TDP1 cell CPT inconclusive
Cc1ccc(OCC(=O)Nc2ccc(C(=O)OCc3cc(=O)n4c(C)csc4n3)cc2)cc1	TDP1 cell noCPT inconclusive, TDP1 cell CPT inconclusive (no result: PLK1 PBD block)
CC(/C=N/NC(=O)c1cc(-c2ccc(C)o2)[nH]n1)=C\c1ccccc1	TDP1 cell noCPT 16.4µM, TDP1 cell CPT 14.6µM
CCc1c(C)nc(N2CCN(c3ccc(Cl)cc3)CC2)[nH]c1=O	PLK1 PBD block 24µM, TDP1 cell noCPT inconclusive, TDP1 cell CPT inconclusive, VDR inh inconclusive (no result: TDP1 block)
CC(C)(C)c1ccc(NC(=O)COC(=O)c2ccc(NS(=O)(=O)c3ccc(F)c(F)c3)cc2)cc1	TDP1 cell noCPT inconclusive
COC(=O)CCC(C)C1CCC2C3C(O)C[C@@H]4CC(O)CC[C@@]4(C)C3CC(O)[C@]12C (stereo not given in full)	TDP1 cell noCPT inconclusive, TDP1 cell CPT inconclusive (no result: PLK1 PBD block)
Cc1cnc(SCc2ccccn2)nc1C1CCCN(C(=O)c2cc3ccccc3oc2=O)C1 (stereo not given)	TDP1 cell noCPT 20.6µM, TDP1 cell CPT 16.4µM (no result: TDP1 block, PLK1 PBD block, KAT2A inh, VDR inh)
COC(=O)[C@@]12C[C@@H](CC(=O)NCCCCc3ccccc3)C(=O)N(Cc3cccc4ccccc34)C1=CCC(C)(C)C2	TDP1 cell noCPT 21µM, TDP1 cell CPT inconclusive (no result: TDP1 block, KAT2A inh, VDR inh)
Cc1cc(=O)c(C(=O)NCCCc2ccncc2)c2n1-c1ccccc1SC(c1cccs1)C2 (stereo not given)	TDP1 cell CPT inconclusive (no result: TDP1 block, PLK1 PBD block, KAT2A inh, VDR inh)
C[C@@H]1CN([C@@H](C)CO)S(=O)(=O)c2ccc(Br)cc2O[C@H]1CN(C)Cc1ccc(-c2ccccc2)cc1	TDP1 cell noCPT 5.8µM, TDP1 cell CPT 21µM (no result: TDP1 block, KAT2A inh, VDR inh)
COc1cccc(CNC(=O)CCc2c(C)c3cc4c(C)coc4cc3oc2=O)c1	TDP1 cell noCPT 16µM, TDP1 cell CPT 13µM (no result: PLK1 PBD block)
Cc1ccc(-c2c(C)n([O-])c3c([n+]2=O)CCCCC3)cc1	none
CC(=O)c1ccc(N2Cc3ccccc3/C2=N\C(=O)Nc2ccc(Cl)cc2)cc1	TDP1 cell noCPT inconclusive, TDP1 cell CPT inconclusive
CC1CN(Cc2ccccc2)C(C)CC1O (stereo not given)	none
FC(F)(F)c1cccc(Nc2c3c(nc4ccc(Cl)cc24)CCC3)c1	TDP1 cell noCPT 6.5µM, TDP1 cell CPT 7.3µM (no result: PLK1 PBD block)
COCOCCn1cc(CN2CCS(=O)(=O)N(Cc3ccc(-c4ccc(Cl)c(Cl)c4)cc3)C(C)C2=O)nn1 (stereo not given)	TDP1 cell noCPT 4.1µM, TDP1 cell CPT 4.1µM (no result: TDP1 block, KAT2A inh, VDR inh)
COc1cccc(CNC(=O)Cc2c(C)c3cc4c(C)coc4cc3oc2=O)c1	TDP1 cell noCPT inconclusive, TDP1 cell CPT inconclusive (no result: PLK1 PBD block)
COCCNC(=O)c1cnc2sc(N3CCCCC3)nn2c1=O	none (no result: PLK1 PBD block)

Source: PubChem BioAssay
